Most compounds without a hit are left out; they make up all but 1.2% or so of the library.
RGS16-Gao: regulators of human RGS16-Galphao interaction; O15492+P09471; bead-based flow cytometry RGS16-Galphao binding, fluorescence; actives lie on both sides; binding response (% of control), % at 10 µM; 0.38% of 220,000 active; AID 1441;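 further: Galphao activated by GDP with aluminum fluoride before binding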
RGS8-Gao: modulates binding of RGS8 to human Galphao; P09471; multiplexed bead flow cytometry; actives lie on both sides; response (percent of control binding), % at 10 µM; 0.34% of 220,000 active; AID 1423; in the data active means response below about 60% or above about 140%; inactive means in between;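 further: Galphao activated as the GDP aluminium fluoride complex binding bead-coupled RGS8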
Target sequence (P09471 whole entry, looked up): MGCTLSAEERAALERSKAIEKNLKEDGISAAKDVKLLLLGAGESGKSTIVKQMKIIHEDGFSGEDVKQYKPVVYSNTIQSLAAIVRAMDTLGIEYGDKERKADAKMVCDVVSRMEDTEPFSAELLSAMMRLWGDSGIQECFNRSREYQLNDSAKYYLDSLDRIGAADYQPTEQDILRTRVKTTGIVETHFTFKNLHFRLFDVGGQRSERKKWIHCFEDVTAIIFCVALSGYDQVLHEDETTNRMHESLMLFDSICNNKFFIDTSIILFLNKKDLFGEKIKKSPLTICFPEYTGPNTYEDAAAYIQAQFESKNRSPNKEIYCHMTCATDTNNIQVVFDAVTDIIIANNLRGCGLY
Avidin bead fluor: avidin bead compound fluorescence profile. Avidin beads, compound fluorescence 488/530 nm, flow cytometry; hits give high values. fluorescence (KMESF) at 10 µM. 0.38% of 220,000 active. AID 1775; in the data active means fluorescence above about 47
RGS4-Gao reg: human RGS4-Galphao interaction regulation; P09471; binding response (% of control), % at 10 µM; 0.33% of 220,000 active; AID 1415; Multiplexed bead flow cytometry, RGS4-Galphao binding; actives lie on both sides; in the data active means binding response below about 49% or above about 150%; inactive means in between;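 further: fluorescent Galphao activated with aluminum fluoride binding bead-coupled RGS4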
RGS7-Gao reg: regulators of human RGS7-Galphao interaction. Multiplexed bead flow cytometry, RGS7-Galphao binding; actives lie on both sides. binding response (% of control), % at 10 µM. 0.35% of 220,000 active. P09471. AID 1439; in the data active means binding response below about 49% or above about 150%; inconclusive means no clear call, values can overlap the other calls; inactive means in between;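 further: fluorescent Galphao held in activated GDP-AlF4 state binding bead-coupled RGS7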
GSH bead fluor: GSH bead compound fluorescence profile | 0.25% of 190,000 active | fluorescence (KMESF) at 10 µM | GSH beads flow cytometry, compound fluorescence 488/530 nm; hits give high values; in the data active means fluorescence above about 89;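 further: glutathione beads carrying GST-tagged Bcl family fusion proteins plus one bare bead set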
RGS-Gao: RGS4-Galphao interaction regulator (human); shares compounds with RGS16-Gao; multiplexed bead flow cytometry, RGS–Galpha-o binding; RGS4–Galpha-o binding response, % at 10 µM; 99% of 1,600 active; AID 1504;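 further: fluorescently labeled Galpha-o bound to GDP with aluminium fluoride binding biotinylated RGS beads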
Avidin counter: biotin-avidin bead binding disruption counter-screen; streptavidin beads, fluorescein-biotin binding, flow cytometry; 1,700 tested, under 10 active; inhibition, % at 10 µM; shares compounds with RGS16-Gao; AID 1783;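 active means inhibition above 50%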;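 further: median green fluorescence of gated singlet beads compared with DMSO control wells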
RGS8-Gao confirm: RGS8-Galphao interaction regulation, single point confirmation. binding response (% of control), % at 10 µM. AID 1836. bead-based flow cytometry RGS8-Galphao binding, fluorescence; actives lie on both sides. 3% of 1,700 active. shares compounds with RGS16-Gao; in the data active means binding response below about 72% or above about 130%; inactive means in between;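 further: Galphao activated as GDP AlF4 complex before binding bead RGS8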
RGS7-Gao confirm: RGS7-Galphao interaction regulation, single point confirmation | shares compounds with RGS16-Gao | bead-based flow cytometry RGS7-Galphao binding; actives lie on both sides | response (percent of control binding), % at 10 µM | 7.8% of 1,700 active; in the data active means response below about 75% or above about 130%; inactive means in between;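 further: fluorescent Galphao activated with GDP and aluminum fluoride binding bead-coupled RGS7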
RGS16-Gao single: confirmation of regulators of human RGS16-Galphao interaction | shares compounds with RGS16-Gao | bead-based flow cytometry, RGS16-Galphao binding; actives lie on both sides | response (% of control binding), % at 10 µM | 4% of 1,700 active; in the data active means response below about 74% or above about 130%; inactive means in between;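 further: Galphao activated as the GDP aluminium fluoride complex binding bead-coupled RGS16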
RGS4-Gao single: RGS4-Galphao interaction regulation, single point confirmation. RGS4-Galphao binding, multiplexed bead flow cytometry; actives lie on both sides. binding response (% of control), % at 10 µM. AID 1840. shares compounds with RGS16-Gao. 4% of 1,700 active; in the data active means binding response below about 74% or above about 130%; inactive means in between
RGS19-Gao single: RGS19-Galphao interaction regulation, single point confirmation. 5% of 1,700 active. response (percent of control binding), % at 10 µM. bead-based flow cytometry RGS19-Galphao binding; actives lie on both sides. shares compounds with RGS16-Gao; in the data active means response below about 50% or above about 160%; inactive means in between
Target sequence (P09471 whole entry, looked up): as above
Target sequence (P49795 whole entry, looked up): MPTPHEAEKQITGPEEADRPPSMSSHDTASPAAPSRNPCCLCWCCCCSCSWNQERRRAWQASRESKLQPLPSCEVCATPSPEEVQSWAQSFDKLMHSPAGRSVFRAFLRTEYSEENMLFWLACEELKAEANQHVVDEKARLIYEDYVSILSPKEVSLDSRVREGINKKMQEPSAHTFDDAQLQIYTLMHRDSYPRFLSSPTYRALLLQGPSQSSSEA
Each line names hits and unclear results; the compound was inactive in the other large screens (follow-up assays come after a bar, where shown); [ ] = another dose, or the depositor's remark. Unless noted, how the calls were made is not given here.

COc1ccc(NC(=O)Cn2c(=O)n(-c3ccccc3)c(=O)c3oc4ccccc4c32)c(OC)c1	RGS16-Gao 232.5[activator] | RGS-Gao 106.1 | Avidin counter inactive | RGS8-Gao confirm inactive | RGS7-Gao confirm inactive | RGS16-Gao single inactive | RGS4-Gao single inactive | RGS19-Gao single inactive
COc1ccc(/C=C(/CC(=O)Nc2ccccc2)c2nc3ccccc3s2)cc1	RGS16-Gao 18 | RGS-Gao 76 | Avidin counter inactive | RGS8-Gao confirm inactive | RGS7-Gao confirm inactive | RGS16-Gao single inactive | RGS4-Gao single inactive | RGS19-Gao single inactive
COc1ccc(C(=O)CCC(=O)Nc2cccc(Cl)c2)cc1	none
CCN(CC)c1ccc(NC(=O)c2ccco2)c(C)c1	none
CCCCOC(=O)c1ccc(NC(=O)c2ccccc2OC)cc1	RGS16-Gao 18.5 | RGS-Gao 77.4 | Avidin counter inactive | RGS8-Gao confirm inactive | RGS7-Gao confirm inactive | RGS16-Gao single inactive | RGS4-Gao single inactive | RGS19-Gao single inactive
COc1cc2c(cc1NC(=O)CSc1nnc(Cc3cccs3)n1C)oc1ccccc12	RGS16-Gao 314[activator], Avidin bead fluor 105, RGS4-Gao reg 315[activator], RGS7-Gao reg 248[activator] | Avidin counter inactive | RGS8-Gao confirm inactive | RGS7-Gao confirm inactive | RGS16-Gao single inactive | RGS4-Gao single inactive | RGS19-Gao single inactive
COc1ccc(NC(=O)c2ccc(COCC(F)(F)C(F)F)cc2)cc1	RGS16-Gao 25 | RGS-Gao 78 | Avidin counter inactive | RGS8-Gao confirm inactive | RGS7-Gao confirm inactive | RGS16-Gao single inactive | RGS4-Gao single inactive | RGS19-Gao single inactive
COc1ccc(C2=NN(C(=O)CCCC(=O)O)C(c3cn(-c4ccccc4)nc3-c3ccccc3)C2)cc1 (stereo not drawn)	RGS7-Gao reg inconclusive (no result: GSH bead fluor)
Cc1cc2cc(CCNC(=O)c3cccs3)c(=O)[nH]c2cc1C	none
Clc1ccc(-n2nnc(-c3cccnc3)n2)cc1Cl	RGS8-Gao 53, RGS4-Gao reg 47, RGS7-Gao reg 43 | Avidin counter inactive | RGS8-Gao confirm inactive | RGS7-Gao confirm inactive | RGS16-Gao single inactive | RGS4-Gao single inactive | RGS19-Gao single inactive
O=c1[nH]c(-c2ccccn2)nc2ccccc12	none
CC(C)N1CCN(Cc2ccc(C#CC(C)(C)O)s2)CC1CCO (stereo not drawn)	none
O=C(CN1CCN(c2ccccc2O)CC1)NCCCc1ccccc1	none
O=C(NC1CCCc2ccccc21)C12CC3CC(CC(O)(C3)C1)C2 (stereo not drawn)	none
Cc1ccc(NC(=S)N/N=C2/CCCCc3ccccc32)cc1	RGS7-Gao reg inconclusive (no result: GSH bead fluor)
Cc1nn(CCC(=O)O)c(C)c1C	Avidin bead fluor 79, RGS7-Gao reg 165.3[activator] | RGS-Gao 102.9 | Avidin counter inactive | RGS8-Gao confirm inactive | RGS7-Gao confirm inactive | RGS16-Gao single inactive | RGS4-Gao single inactive | RGS19-Gao single inactive
CNC(=O)c1cccc2cccc(Sc3ccccc3C(=O)O)c12	RGS7-Gao reg inconclusive (no result: GSH bead fluor)
COc1ccc(-c2ccc(SCC(=O)N3CCOCC3)nn2)cc1OC	none (no result: RGS16-Gao, RGS8-Gao, Avidin bead fluor, RGS4-Gao reg, RGS7-Gao reg) | Avidin counter inactive | RGS8-Gao confirm inactive | RGS7-Gao confirm inactive | RGS16-Gao single inactive | RGS4-Gao single inactive | RGS19-Gao single inactive
CC(=O)c1cc(C#N)c(SCC(=O)OC(C)(C)C)nc1C	Avidin bead fluor 138, RGS7-Gao reg 183[activator] | RGS-Gao 117 | Avidin counter inactive | RGS8-Gao confirm inactive | RGS7-Gao confirm inactive | RGS16-Gao single inactive | RGS4-Gao single inactive | RGS19-Gao single inactive
CNc1nc(-c2c[nH]c3ccccc23)cs1	RGS16-Gao 202[activator], Avidin bead fluor 93, RGS4-Gao reg 192[activator], RGS7-Gao reg 151[activator] | Avidin counter inactive | RGS8-Gao confirm inactive | RGS7-Gao confirm inactive | RGS16-Gao single inactive | RGS4-Gao single inactive | RGS19-Gao single inactive
Oc1[nH]c(N=C2N=c3ccccc3=N2)c2ccccc12	RGS8-Gao 57, RGS4-Gao reg 35, RGS7-Gao reg inconclusive (no result: GSH bead fluor) | Avidin counter inactive | RGS8-Gao confirm inactive | RGS7-Gao confirm inactive | RGS16-Gao single inactive | RGS4-Gao single inactive | RGS19-Gao single inactive
COc1ccc(/C=N/NC(=O)C2C(C=C(Cl)Cl)C2(C)C)c(OC)c1 (stereo not drawn)	none
COc1ccc(C(=O)Cc2ccc(OC)c(OC)c2)cc1	none (no result: RGS16-Gao, RGS8-Gao, Avidin bead fluor, RGS4-Gao reg, RGS7-Gao reg) | Avidin counter inactive | RGS8-Gao confirm inactive | RGS7-Gao confirm inactive | RGS16-Gao single inactive | RGS4-Gao single inactive | RGS19-Gao single inactive
COCc1cc(/C=N\NC(=O)Cc2ccc(OC)cc2)ccc1OC	RGS16-Gao 21 | RGS-Gao 92 | Avidin counter inactive | RGS8-Gao confirm inactive | RGS7-Gao confirm inactive | RGS16-Gao single inactive | RGS4-Gao single inactive | RGS19-Gao single inactive
O=C(Cc1c(Sc2ccccc2)c2ccccc2n1Cc1ccccc1)NCCO	none
O=C(CCC1CCCCC1)Nc1cccnc1	none (no result: RGS16-Gao, RGS8-Gao, Avidin bead fluor, RGS4-Gao reg, RGS7-Gao reg) | Avidin counter inactive | RGS8-Gao confirm inactive | RGS7-Gao confirm inactive | RGS16-Gao single inactive | RGS4-Gao single inactive | RGS19-Gao single inactive
O=C(NCC1CC1)Nc1cccs1	RGS7-Gao reg inconclusive (no result: GSH bead fluor)
CCOc1ccccc1OCCCC(=O)N1CCN(S(=O)(=O)c2cccc(F)c2)CC1	none
Nc1nc(SCC(=O)N2CCOCC2)n[nH]1	RGS7-Gao reg 189[activator] | RGS-Gao 129 | Avidin counter inactive | RGS8-Gao confirm inactive | RGS7-Gao confirm inactive | RGS16-Gao single inactive | RGS4-Gao single inactive | RGS19-Gao single inactive
COc1ccc(OCCNS(=O)(=O)c2ccc3oc4ccccc4c3c2)cc1	none
N#Cc1cccc(C#N)c1Oc1ccc(N)cc1	RGS7-Gao reg inconclusive (no result: GSH bead fluor)
